# High-throughput results: PubChem BioAssay, several laboratories
# SENP8 block-1 – SENP8 protease inhibitors, primary screen, biochemical, luminescence. Sentrin-specific protease 8 (Homo sapiens), Q96LD8. purified SENP8, Z-RLRGG-aminoluciferin cleavage. inhibition, % at 10 µM. 330,000 compounds, 1.2% hits; in the data active = inhibition above about 50%
# Target sequence (Q96LD8 whole entry, looked up): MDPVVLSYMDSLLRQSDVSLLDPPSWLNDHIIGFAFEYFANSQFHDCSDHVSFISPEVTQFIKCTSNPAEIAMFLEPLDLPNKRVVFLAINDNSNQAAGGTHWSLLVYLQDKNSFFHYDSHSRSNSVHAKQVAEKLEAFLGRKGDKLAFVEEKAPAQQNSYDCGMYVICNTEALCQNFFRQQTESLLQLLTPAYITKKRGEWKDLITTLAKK
# EBI2 antag – EBI2 receptor antagonists, beta-arrestin recruitment, primary screen, cell-based, luminescence, 7a,25-OHC stimulation, uHTS; G-protein coupled receptor 183 (Homo sapiens), P32249; 7a,25-OHC stimulated; AID 651636, 2012; inhibition, % at 5 µM; 360,000 compounds, 0.81% hits; in the data active = inhibition above about 38%;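 note: enzyme fragment complementation signal reports receptor beta-arrestin coupling in cells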
# Target sequence (P32249 whole entry, looked up, the tested form may be a part): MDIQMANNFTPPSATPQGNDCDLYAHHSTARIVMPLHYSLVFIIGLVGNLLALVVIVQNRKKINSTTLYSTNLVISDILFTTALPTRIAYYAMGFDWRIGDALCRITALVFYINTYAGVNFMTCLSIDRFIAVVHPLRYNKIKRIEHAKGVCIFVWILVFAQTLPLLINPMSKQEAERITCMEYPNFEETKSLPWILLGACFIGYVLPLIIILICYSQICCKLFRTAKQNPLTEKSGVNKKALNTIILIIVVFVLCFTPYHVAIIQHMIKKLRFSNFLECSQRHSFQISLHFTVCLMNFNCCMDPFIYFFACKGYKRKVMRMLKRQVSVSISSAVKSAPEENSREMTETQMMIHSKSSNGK
# AHR act – AHR activators, primary screen, cell-based, luminescence, luciferase reporter, human | Aryl hydrocarbon receptor (Homo sapiens), P35869 | AHR-responsive luciferase reporter cells | activation, % at 5 µM | 320,000 compounds, 2.5% hits | AID 2796, 2010; in the data active = activation above about 47%
# SENP8 block-2 – human SENP8 protease inhibitors, primary screen, biochemical, fluorescence, Nedd8 protein substrate, uHTS; recombinant SENP8; inhibition, % at 20 µM; 360,000 compounds, 0.64% hits; AID 602440, 2012; in the data active = inhibition mostly above about 40%, no sharp cut-off; inactive = mostly below about 27%
# SENP6 block – SENP6 protease inhibitors, primary screen, biochemical, luminescence, uHTS; Sentrin-specific protease 6 (Homo sapiens), Q9GZR1; Recombinant SENP6 catalytic domain, aminoluciferin luminescence; inhibition, % at 10 µM; 330,000 compounds, 1.8% hits; AID 2599, 2010;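 active = inhibition above about 50% at the single tested dose, limit read from the data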
# SENP7 inh – SENP7 protease inhibitors, primary screen, biochemical, luminescence, uHTS. AID 434973, 2010. inhibition, % at 5 µM. 330,000 compounds, 1.5% hits. recombinant SENP7, Z-RLRGG-aminoluciferin luminescence, 40 min;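 active = inhibition above about 50% at the single test dose, limit read from the data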
# A number is an active result; – = inactive; · = no result shown. Sampled rows, rich in hits. Any-hit rate of the full collection: about 5%.
SMILES,SENP8 block-1,EBI2 antag,AHR act,SENP8 block-2,SENP6 block,SENP7 inh
O=c1cc(CCl)[nH]c2nc3ccccc3n12,–,–,–,–,–,–
CC(Cc1cccnc1)NC(=O)c1cc(COc2c(F)cccc2F)on1 (stereo unspecified),–,–,48,–,–,–
CCCCN1C(=O)/C(=C2/Sc3ccccc3N2C)S/C1=N\c1ncn[nH]1,–,–,–,–,–,–
COC(=O)c1ccc(/C=N/Nc2nc(-c3ccc(C)cc3)cs2)cc1,–,–,–,–,–,–
CCN(c1ccccc1)S(=O)(=O)c1cccc(C(=O)NCC(c2ccc(F)cc2)N2CCOCC2)c1 (stereo unspecified),·,–,·,–,·,·
O=C(COC(=O)c1cc(=O)[nH]c2ccccc12)c1ccc(Br)cc1,–,–,–,–,–,–
FC(F)(F)c1cc(Cl)c2nc(-c3ccccc3)c(Cc3ccsc3)n2c1,·,–,·,–,·,·
CCCc1nnc(N2C(=O)c3cccc4cccc(c34)C2=O)s1,–,–,73,–,–,–
Cc1c(NC(=O)c2ccc(-c3ccccc3)cc2)cccc1C(=O)O,92.5,–,–,–,98.6,96.0
O=C(CSc1n[nH]c(-c2ccccc2F)n1)Nc1cc(F)ccc1F,–,–,–,–,–,–
Cc1ccc(NC(=O)c2cnn(-c3ccccc3)c2C)c(C)c1,–,–,–,–,–,–
COc1ccccc1NC(C)C(=O)N/N=C/c1ccccc1OCc1cccc(Br)c1 (stereo unspecified),–,–,52,–,–,–
O=C(Cc1ccccc1Cl)NC1(O)C(=O)c2ccccc2C1=O,–,–,–,67,–,–
O=C(NCCCN1CCOCC1)c1sc2ccccc2c1Cl,–,–,–,–,–,–
NC(=O)C1CCN(C(=O)C2c3ccccc3C(=O)N3CCc4ccccc4C23)CC1 (stereo unspecified),–,–,61,–,–,–
COc1ccc(N(CC(=O)N/N=C/c2cccs2)S(=O)(=O)c2ccccc2)cc1,–,–,64,–,–,–
O=C(O)c1c[nH]c2nccnc12,·,–,·,–,·,·
Cc1cccc(CN2CCc3c([nH]c4ccccc34)C2C(C)(C)C)n1 (stereo unspecified),–,–,60,–,–,–
CCC(C)/C(C)=N/NC(=O)c1ccccc1OCCOc1ccccc1 (stereo unspecified),–,–,78.6,–,–,–
CNc1ccccc(-c2ccc3cc4c(cc3n2)OCO4)c1=O,–,–,70.5,–,–,–
CN(Cc1ccc(Cl)cc1)C(c1cc2ccccc2o1)c1nnnn1C(C)(C)C (stereo unspecified),·,–,·,–,·,·
O=[N+]([O-])c1c(Nc2ccccn2)cc(Cl)c2nonc12,–,83,–,68,87,95
COc1ccccc1NC(=O)C(=O)N/N=C/c1cccs1,–,–,47,–,–,–
CN1CCN(/N=C/c2nc(-c3ccccc3Cl)n3ccccc23)CC1,–,–,–,–,–,–
COc1ccc2cc(C(=O)C3CCCN(C(=O)c4cncs4)C3)ccc2c1 (stereo unspecified),–,–,59,–,–,–
SMILES,SENP8 block-1,EBI2 antag,AHR act,SENP8 block-2,SENP6 block,SENP7 inh
O=C(Nc1cccc(Cl)c1)c1ccc2c(c1)SC1=NS(=O)(=O)CCN12,·,–,·,–,·,·
Cn1c(NCc2c[nH]c3ccccc23)nc2ccccc21,–,–,74,–,–,–
O=C(Nc1ccc(Br)cn1)c1cccc2ccccc12,–,–,70.0,–,–,–
Cc1cc(C)nc(NC(=S)Nc2cccc(F)c2)c1,–,–,48,–,–,–
Nc1n[nH]c(N)c1N=Nc1ccc2c(c1)OCO2,–,–,48,–,–,–
CN(C)C(=S)Nn1c(-c2ccccc2)nc2ccccc2c1=O,–,–,–,–,–,–
Cc1ccccc1/C=C1\OC(=O)c2ccccc21,–,–,–,–,–,–
CCOC(=O)/C=C(C)\C=C\c1c[nH]c2ccccc12,–,–,53,–,–,–
COc1ccc(Cl)cc1NC(=O)CCNS(=O)(=O)c1cccc2nonc12,–,–,–,–,–,–
Cc1ccc2[nH]c3c(N4CCOCC4)ncnc3c2c1,–,–,73.2,–,–,–
CCC(C)(C)NC(=O)C(c1ccc(C)cc1)N(CCN1CCOCC1)C(=O)CNC(=O)c1cccs1 (stereo unspecified),–,–,–,–,–,–
Cc1nc(Cl)sc1C(=O)Nc1ccccc1Cl,–,–,–,–,–,–
FC(F)(F)c1ccc2c(c1)C1C=CCC1C(c1ccncc1)N2 (stereo unspecified),·,–,·,44,·,·
CCOC(=O)C1CCN(Cc2ccc(O)c3ncccc23)CC1,–,45,–,–,–,–
CCn1ncc(/C=N/NC(=O)c2cc(Cl)ccc2OC)c1C,–,–,76,–,–,–
COc1ccccc1/C=C\C=N\NC(=O)CCn1nnc2ccccc21,–,–,74,–,–,–
CCCCCCCC(=O)N1c2ccccc2NC(=O)C1CC(=O)Nc1ccc(C(=O)O)cc1 (stereo unspecified),–,–,–,–,–,–
Cc1ccc(NC(=O)CN2C(=O)N/C(=C/c3ccc(N4CCOCC4)cc3)C2=O)cc1,–,–,58.0,–,–,–
CN1C(=O)C(N=Nc2ccccc2C(=O)O)N(C)C1=S (stereo unspecified),86.4,–,–,–,88.8,–
CC1(C)CC(N=C2C([N+](=O)[O-])=CC=C3C2=NC2(CCCCC2)N3O)CC(C)(C)N1,–,–,–,50,–,–
COc1cc(NC(=O)CSc2nnc3ccccn23)cc(OC)c1OC,·,–,·,–,·,·
CC1CCCC(C)N1/N=C/c1ccc(O)c(O)c1 (stereo unspecified),–,–,–,51,–,–
O=C(C(=O)N1CCN(c2ccccc2F)CC1)c1ccccc1,·,–,·,–,·,·
CN(c1ccccc1)S(=O)(=O)c1cccc(C(=O)N2CCN(c3ccccn3)CC2)c1,–,–,64.2,–,–,–
O=C(NCc1ccccc1Cl)[C@H]1CCCN1C(=O)[C@H]1CCCN1C(=O)c1cccc2ccccc12,·,–,·,–,·,·
SMILES,SENP8 block-1,EBI2 antag,AHR act,SENP8 block-2,SENP6 block,SENP7 inh
CCNC(=S)N/N=C/c1cn(Cc2ccccc2F)c2ccccc12,–,–,51,–,–,–
COc1cc(CCC(N)c2cccc(O)c2)cc(OC)c1OC (stereo unspecified),·,–,·,–,·,·
Cc1ccc(C2N(C)C(=O)c3ccccc3N2C)cc1 (stereo unspecified),–,–,·,–,–,–
Cc1c(/C=N\NC(=O)C2COc3ccccc3O2)c2ccccc2n1C (stereo unspecified),·,–,51,–,·,·
O=c1cc(-c2ccco2)oc2ccc(Cl)cc12,·,–,·,–,·,·
COc1ccc(Cl)cc1C(=O)N/N=C/c1ccc(N2CCOCC2)cc1,–,–,53,–,–,–
CC1=NN(c2ccc(Cl)cc2)C(=O)C1C(c1cccc(O)c1)c1c(C)[nH]n(-c2ccc(Cl)cc2)c1=O (stereo unspecified),–,–,67,–,–,–
COc1ccc(-c2nnc3n2N=C(C)CS3)cc1,–,–,–,–,–,–
NS(=O)(=O)c1cccc(NC(=O)COC(=O)Cc2ccc(S(=O)(=O)N3CCOCC3)s2)c1,·,–,·,–,·,·
